Screens deposited in PubChem BioAssay by NMMLSC.
LAP4 TOR yeast = modulators of TOR pathway LAP4-GFP in S. cerevisiae. 320,000 compounds, 0.34% hits. S. cerevisiae LAP4-GFP multiplex, flow cytometry GFP, 3 h; median GFP as percent of DMSO wells. GFP response vs DMSO, % at 10 µM. AID 2023;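 active = GFP response vs DMSO above a set limit, about the screen mean plus 3 SD, cut at about 150% in these data; inconclusive = under 70 cell events counted for the yeast strain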
CIT2 TOR yeast = yeast TOR pathway CIT2-GFP modulation. S. cerevisiae CIT2-GFP strain, flow cytometry, 3 h; 100 means same as DMSO wells. GFP response vs DMSO, % at 10 µM. 320,000 compounds, 0.065% hits. AID 2029;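 active = GFP response relative to DMSO above a set limit, near the screen mean plus 3 SD, cut at about 150% in these data; inconclusive = Fewer than 70 cells measured for a yeast strain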;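 also: ratio of well median GFP fluorescence to mean of DMSO wells on the plate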
AGP1-GFP MLPCN = alters AGP1-GFP fluorescence in TOR pathway yeast screen | S. cerevisiae AGP1-GFP multiplex flow cytometry, 3 h; GFP as percent of DMSO wells | GFP response vs DMSO, % at 10 µM | 320,000 compounds, 0.02% hits;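 active = GFP response relative to DMSO above a set limit, near screen average plus 3 SD, cut at about 150% in these data; inconclusive = fewer than 70 cells counted for the yeast strain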;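 also: median GFP channel fluorescence of the gated AGP1 strain per well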
MEP2-GFP yeast = yeast TOR pathway MEP2-GFP modulation; S. cerevisiae MEP2-GFP strain, flow cytometry GFP, 3 h; 100% = DMSO control level; GFP response vs DMSO, % at 10 µM; 330,000 compounds, 0.51% hits; AID 2016;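 active = GFP response versus DMSO above a set limit, roughly screen mean plus 3 SD, cut at about 180% in these data; inconclusive = fewer than 70 cells counted for a yeast strain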;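 also: median GFP fluorescence of the barcode-gated MEP2-GFP cells per well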
RPL19A TOR yeast = modulators of TOR pathway RPL19A-GFP in S. cerevisiae; S. cerevisiae RPL19A-GFP strain, flow cytometry, 3 h; active compounds read low; percent response vs DMSO, % at 10 µM; 330,000 compounds, 0.3% hits; AID 2025;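 active = percent response vs DMSO below 50%; inconclusive = fewer than 70 events counted for the yeast strain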;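 also: median channel GFP fluorescence of the barcoded RPL19A-GFP strain; lower means less RPL19A-GFP as with rapamycin TOR inhibition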
Efflux pump inh = blocks antifungal efflux pumps in multiplex yeast assay. S. cerevisiae Candida pump triplex, Nile Red efflux. inhibition, % at 10 µM. 330,000 compounds, 0.44% hits. AID 485275;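 active = plate passing quality check with inhibition over a set limit, or well fluorescence over plate mean plus 4 SD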;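 also: Nile Red retained in pooled yeast measured as flow cytometry median fluorescence; higher means more Nile Red kept so more efflux inhibition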
Yeast cmpd fluor = compound fluorescence in yeast efflux pump counter-screen; S. cerevisiae AD/pABC3, flow cytometry; AID 588517; 1,700 compounds, 4% hits; shares compounds with Efflux pump inh; fluorescence ratio to DMSO, % at 10 µM;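 active = fluorescence ratio to DMSO above its plate's cutoff, the plate mean ratio plus 5 SD, cut at about 210% in these data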;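 also: unstained yeast with no Nile Red so the signal is compound autofluorescence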
Mdr1 pump inh = blocks the Candida albicans Mdr1 efflux pump in yeast; 1,700 compounds, 1% hits; inhibition, % at 10 µM; shares compounds with Efflux pump inh; S. cerevisiae AD/CaMDR1, Nile Red efflux, flow cytometry; AID 588518; in the data active = inhibition above about 26%;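 also: higher means more Nile Red retained so more efflux inhibition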
Cdr2 pump inh = blocks the Candida albicans Cdr2 efflux pump in yeast; shares compounds with Efflux pump inh; AID 588520; 1,700 compounds, 4% hits; Nile Red retention ratio vs DMSO, % at 10 µM; S. cerevisiae AD/CaCDR2, Nile Red retention, flow cytometry; in the data active = Nile Red retention ratio vs DMSO above about 190%;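 also: higher ratio means more blocking of Cdr2 efflux of the dye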
Cdr1 pump inh = Candida Cdr1 efflux pump inhibition; shares compounds with Efflux pump inh; S. cerevisiae AD/CaCDR1, Nile Red efflux, flow cytometry; inhibition, % at 10 µM; 1,700 compounds, 1% hits; AID 588522;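 active = inhibition above the screen-wide mean plus twice its standard deviation, cut at about 32% in these data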
Hits are given with their value; 0 = inactive; ? = inconclusive; - = no result shown; + = active, no number. In the library only some 1.3% were active in any assay of this set; here they are far more common.

SMILES	LAP4 TOR yeast	CIT2 TOR yeast	AGP1-GFP MLPCN	MEP2-GFP yeast	RPL19A TOR yeast	Efflux pump inh	Yeast cmpd fluor	Mdr1 pump inh	Cdr2 pump inh	Cdr1 pump inh
CCCN(C(=O)c1ccc2c(SCC(=O)O)c3c(nc2c1)CCC3)c1cccc(C)c1	0	0	0	0	0	0	-	-	-	-
COc1cc(S(=O)(=O)Nc2ccccn2)ccc1F	0	0	0	0	0	0.7	0	0	0	0
CCOC(=O)c1ccccc1NC(=O)CSc1ccc(-c2cccnc2)nn1	0	0	0	0	0	1.5	0	0	0	0
COc1ccc(NC(=S)NNS(=O)(=O)c2ccc3ccccc3c2)c(OC)c1	0	0	0	0	0	0	-	-	-	-
COc1ccc(CNC(=O)c2cc3c(=O)n4ccccc4nc3n(Cc3cccnc3)c2=N)cc1	0	0	0	0	0	0.9	0	0	0	0
CCCCn1c(N)c(N(CCC(C)C)C(=O)C2=NN(c3ccccc3)C(=O)CC2)c(=O)[nH]c1=O	0	0	0	0	0	0	-	-	-	-
COc1cc(CC(=O)OCC(=O)N2CC(C)CC(C)C2)cc(OC)c1OC (stereo not given)	0	0	0	0	0	0	-	-	-	-
Cc1ccc2c(c1)N(C)/C(=C/c1cccc[n+]1C)S2	0	0	0	0	0	1.2	0	0	0	0
CC1CCCCC12NC(=O)N(CC(=O)NC1CCCc3ccccc31)C2=O (stereo not given)	0	0	0	0	0	0.9	0	0	0	0
CC(=O)Nc1ccc(-c2cn3cc(C)ccc3n2)cc1	0	0	0	0	0	6.5	0	0	0	0
O=c1[nH]c2ccc(NS(=O)(=O)c3ccc([N+](=O)[O-])cc3)cc2[nH]1	0	0	0	0	0	0	-	-	-	-
COc1ccc(CNC(=O)C(=O)NCC2OCCN2S(=O)(=O)c2ccccc2)cc1 (stereo not given)	0	0	0	0	0	0	0	0	0	0
Cn1ncc(Cl)c1C(=O)Nc1sc2c(c1C(N)=O)CCC2	0	0	0	0	0	0	0	0	0	0
Cc1cccc(S(=O)(=O)Nc2nc3ccccc3nc2Nc2ccc3c(c2)OCO3)c1	0	0	0	0	0	10.0	0	0	0	0
Cc1nn(-c2ccccc2)c(C)c1C(=O)OCC(=O)Nc1cccc(S(N)(=O)=O)c1	0	0	0	0	0	0	-	-	-	-
O/N=C/c1ccc(-c2cc(Cl)ccc2Cl)o1	0	0	0	0	0	11	0	0	0	0
CCN(CC)C(=O)Cn1c(C)c(/C=C/c2cc[n+](C)cc2)c2ccccc21	0	0	0	0	0	0	365	0	0	0
O=C(O)c1ccc2c(c1)C(=O)/C(=C\c1ccco1)C2=O	0	0	0	0	0	0	-	-	-	-
COC/C=C/C1=CC2=CC(=O)C(C)(OC(=O)c3cnc4ccccc4n3)C(=O)C2=CN1CC(C)C (stereo not given)	0	0	0	0	0	0.9	0	0	0	0
CCn1ccc(C(=O)Nc2sc3c(c2C(=O)OC)CCC3)n1	0	0	0	0	0	0.6	0	0	0	0
Cc1ccc(Nc2nc(Oc3ccc(OCc4ccccc4)nn3)nc(N3CCOCC3)n2)cc1	0	0	-	0	0	0.7	0	0	0	0
COc1ccc(CNC(=O)C(=O)NCC2OCCN2S(=O)(=O)c2ccc(F)cc2)cc1 (stereo not given)	0	0	0	0	0	0	-	-	-	-
CC(C)CN(C(=O)COC(=O)c1cncc(Br)c1)c1c(N)n(Cc2ccccc2)c(=O)[nH]c1=O	0	0	0	0	0	0	-	-	-	-
COc1ccc(-c2nc(Cn3c(SCc4cccc(F)c4)nc4ccncc43)c(C)o2)cc1OC	0	0	0	0	0	0.5	0	0	0	0
O=C(CC1C(=O)NCCN1Cc1ccccn1)NCCc1ccccc1F (stereo not given)	0	0	0	0	0	0	-	-	-	-
SMILES	LAP4 TOR yeast	CIT2 TOR yeast	AGP1-GFP MLPCN	MEP2-GFP yeast	RPL19A TOR yeast	Efflux pump inh	Yeast cmpd fluor	Mdr1 pump inh	Cdr2 pump inh	Cdr1 pump inh
COc1ccc(OC)c(CNn2c(-c3cccc(C)c3)nc3ccccc3c2=O)c1	0	0	0	0	0	0.7	0	0	0	0
COc1ccc(-c2nc(Cn3c(SCc4ccc(C)cc4)nc4ccncc43)c(C)o2)cc1OC	0	0	0	0	0	0.4	0	0	0	0
Cc1cc(Cl)c(S(=O)(=O)N2CCN(c3ccc(F)cc3)CC2)cc1OCC(=O)NC1CCCCC1	0	0	0	0	0	0	-	-	-	-
COc1ccc(N2C(=O)NC(NS(=O)(=O)c3ccc(NC(C)=O)cc3)(C(F)(F)F)C2=O)cc1 (stereo not given)	0	0	0	0	0	0	-	-	-	-
COc1cc(NC(=O)c2ccc(Cl)cc2)c2ncccc2c1	0	0	0	0	0	0	-	-	-	-
O=C(Nc1sc2c(c1C(=O)O)CCC2)c1ccccc1Cl	0	0	0	0	0	0.5	0	0	0	0
CC(C)Sc1cc(N2CCCC2)nc(-c2ccc(F)cc2)n1	0	0	0	0	0	0	-	-	-	-
COc1ccc2c(c1)OC[C@H]1[C@H]2N2C(=O)c3ccc(C)cc3NC(=O)[C@@]2(C)[C@H]1c1ccccc1	0	0	0	0	0	34	0	0	0	0
COc1ccc(C(C(=O)NC(C)(C)C)N(Cc2ccco2)C(=O)CCC(=O)Nc2cc(C)on2)cc1 (stereo not given)	0	0	0	0	0	0	0	0	0	0
O=C(Nc1ccc(S(=O)(=O)Nc2ncccn2)cc1)c1cccc(Br)c1	0	0	0	0	0	0	-	-	-	-
COc1ccc2cc(CN(CC3CCCO3)S(=O)(=O)c3ccc(C(C)=O)cc3)c(=O)[nH]c2c1 (stereo not given)	0	0	0	0	0	0.3	0	0	0	92
CCCS(=O)(=O)N1CCN=C1SCc1ccc(F)cc1	0	0	0	0	0	0	-	-	-	-
Nc1c(Cl)cc(C2=NCCn3nc4ccccc4c32)cc1Cl	0	0	0	0	0	0.6	0	0	0	0
CC(=O)c1c(C)[nH]c(-c2ccccc2)c1C	0	0	0	0	0	8.0	0	0	0	0
C=CCNC(=O)C(C)N1c2cccc3cccc(c23)S1(=O)=O (stereo not given)	0	?	0	0	0	0	-	-	-	-
C/C(=N\NC(=O)c1cc(Cl)ccc1O)c1ccc(Br)s1	0	0	0	0	0	7.6	0	0	0	0
CCOc1ccccc1-c1nc(C(N)=O)c2[nH]c(=O)n(-c3ccc(F)cc3)c2n1	0	0	0	0	0	0	0	0	0	0
O=C(OCn1nnc2ccccc2c1=O)c1ccco1	0	0	0	0	0	0	-	-	-	-
O=C(CSc1nc2ccc(Cl)cc2[nH]1)N1CCN(C(=O)c2ccco2)CC1	0	0	0	0	0	13.9	0	0	0	0
Cc1cc2ccccc2n1CCNC(=O)c1ccccc1	0	0	0	0	0	0	-	-	-	-
